Pf Dd2 growth = P. falciparum Dd2 growth inhibitors, primary screen, SYBR Green fluorescence, single dose replicates | activity change, % at 10 µM | 72 h; hits give low values | AID 1159554, 2015 | 94,000 tested, 2.3% active; in the data active means activity change below about -80%; inconclusive means no clear call, values can overlap the other calls
T cruzi growth-1 = T. cruzi intracellular proliferation inhibitors, primary screen, cell-based, beta-gal Tulahuen parasites, NIH3T3 host, luminescence; T. cruzi beta-gal in NIH3T3, GalScreen luminescence, 90 h; inhibition, % at 8.34 µM; 77,000 tested, 5.9% active;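 active means mean inhibition above about 93%, with at least 55% of replicates each passing it, limit read from the data, passing the limit was not always enough; inconclusive means only one of those two conditions holds; inactive means neither condition holds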
C diff growth = C. difficile growth inhibitors, primary screen, HTS. 86,000 tested, 0.25% active. Clostridium difficile clinical isolate growth, OD600, 24 h; hits give low values. growth activity, negative = inhibition, % at 16 µg/mL (by protocol). AID 1259249, 2017;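 active means mean growth activity at or below -80% and every replicate also at or below -80%; inconclusive means mean at or below -80% but some replicate above -80%; inactive means mean growth activity above -80%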;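 further: 0% = DMSO wells and -100% = levofloxacin 16 µg/mL wells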
T cruzi growth-2 = T. cruzi intracellular proliferation inhibitors, confirmation, cell-based, NIH3T3 host, beta-gal parasite, luminescence, cherry-pick; shares compounds with T cruzi growth-1; T. cruzi beta-gal in NIH3T3, GalScreen luminescence, 90 h; inhibition, % at 8.35 µM; 5,600 tested, 72% active; AID 651739, 2012;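 active means mean replicate inhibition above about 95% and at least 55% of replicates individually reaching it, limit read from the data; inconclusive means only one of the two criteria is met; inactive means neither criterion is met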
T cruzi growth-3 = inhibitors of intracellular T. cruzi replication, confirmation, NIH3T3 host cells, beta-gal parasites, cherry-pick, set 2 | AID 651740, 2012 | T. cruzi beta-gal in NIH3T3, GalScreen luminescence, 90 h | 5,600 tested, 21% active | inhibition, % at 2.09 µM | shares compounds with T cruzi growth-1;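 active means mean inhibition above about 95%, with at least 55% of replicates also reaching it, limit read from the data; inconclusive means meets just one of the two conditions; inactive means meets neither condition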;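 further: plate controls were neutral control median for no effect and positive control median for full effect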
3T3 cytotox = cytotoxicity in mouse NIH/3T3 fibroblasts, confirmation, cytotoxicity control for T. cruzi proliferation inhibitor project, cell-based, cherry-pick, single point; shares compounds with T cruzi growth-1; NIH/3T3 viability, CellTiter-Glo ATP luminescence, 90 h; cytotoxicity (signal decrease), % at 8.35 µM; 5,600 tested, 14% active;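 active means mean signal decrease across replicates above about 35% based on untreated-well scatter, with enough replicates individually passing, limit read from the data; inconclusive means no rule stated though some were filed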;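 further: 0% = median of neutral control wells and 100% = median of positive control wells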
NIH3T3 tox 2 = NIH/3T3 fibroblast cytotoxicity, confirmation, cytotoxicity control, cell-based, cherry-pick, single point, set 2. shares compounds with T cruzi growth-1. NIH/3T3 viability, CellTiter-Glo ATP luminescence, 90 h. inhibition, % at 24.9 µM. 5,600 tested, 56% active;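 active means mean loss of cell viability signal at or above a set limit, and enough replicates individually reaching it; inconclusive means meets only the mean limit or only the replicate share; inactive means meets neither condition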;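 further: 0% = median of neutral control wells and 100% = median of positive control wells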
Starred values were filed as active, the others as inactive; ? = inconclusive; / = not tested or not shown. Shown are actives, neighbours in structure and some others; about 6.8% of the full set was active somewhere.

SMILES	Pf Dd2 growth	T cruzi growth-1	C diff growth	T cruzi growth-2	T cruzi growth-3	3T3 cytotox	NIH3T3 tox 2
C[C@H](CO)N1C[C@H](C)[C@H](CN(C)C)Oc2ncc(-c3cc4ccccc4o3)cc2C1=O	1	77	-6	/	/	/	/
C[C@@H]1CN([C@H](C)CO)S(=O)(=O)c2ccc(C3=CCCC3)cc2O[C@@H]1CN(C)S(=O)(=O)c1ccc(F)cc1	-23	122*	-1	110*	40	20	32*
C[C@@H]1CCCCO[C@@H](CN(C)Cc2ccc(Cl)c(Cl)c2)[C@H](C)CN([C@@H](C)CO)C(=O)c2cc(NC(=O)Nc3ccc(F)cc3)ccc2O1	-53	104*	/	101*	117*	5	18
C[C@@H]1CN([C@@H](C)CO)C(=O)c2cc(NC(=O)C3CCCCC3)ccc2O[C@@H](C)CCCCO[C@@H]1CN(C)C(=O)Nc1ccc(F)cc1	-66	38	2	/	/	/	/
Cc1ccc(S(=O)(=O)Nc2ccc3c(c2)C(=O)N([C@@H](C)CO)C[C@@H](C)[C@@H](CN(C)Cc2ccncc2)OCCCC[C@@H](C)O3)cc1	-61	14	/	/	/	/	/
C[C@H](CO)N1C[C@H](C)[C@H](CN(C)C)OCCCC[C@H](C)Oc2ccc(NC(=O)Nc3ccc(C(F)(F)F)cc3)cc2C1=O	/	25	8	/	/	/	/
CC(C)C#Cc1cnc2c(c1)C(=O)N([C@H](C)CO)C[C@H](C)[C@@H](CN(C)S(=O)(=O)c1cn(C)cn1)O2	18	-20	1	/	/	/	/
COc1cccc(-c2ccc([C@H]3[C@@H](CO)N4CCCCN(C(=O)NC(C)C)C[C@@H]34)cc2)c1	25	105*	-22	101*	41	11	3
O=C(C[C@@H]1C[C@@H]2c3cc(NC(=O)C4CCOCC4)ccc3O[C@@H]2[C@@H](CO)O1)NCc1ccccc1	-2	32	3	/	/	/	/
CO[C@@H]1CN(C)C(=O)c2ccc(NS(=O)(=O)c3cccc(C)c3)cc2OC[C@@H](C)N(Cc2cc(F)ccc2F)C[C@H]1C	-45	98*	-3	106*	48	-15	2
CO[C@@H]1CC[C@@H]2CCN(C)C(=O)C[C@@H](c3ccccc3)CN(C)C(=O)c3cccc(C#N)c3OC[C@H]1O2	/	1	-3	/	/	/	/
C[C@H]1CN([C@@H](C)CO)C(=O)c2ccccc2-c2ccccc2CO[C@@H]1CN(C)C(=O)Cc1ccccc1	-38	36	-7	/	/	/	/
C[C@H]1CN([C@@H](C)CO)C(=O)c2cc(NC(=O)Nc3ccccc3)ccc2O[C@H]1CN(C)Cc1ccc(-c2ccccc2)cc1	11	77	2	/	/	/	/
CN(C)C(=O)c1ccc(-c2ccc3c(c2)[C@H]2[C@H](CCN2S(=O)(=O)c2ccccc2)[C@H](CO)N3)cc1	-34	29	-14	/	/	/	/
C[C@H]1CCCCO[C@H](CN(C)C(=O)Nc2cccc3ccccc23)[C@@H](C)CN([C@@H](C)CO)C(=O)c2cc(NS(=O)(=O)c3cn(C)cn3)ccc2O1	-53	14	0	/	/	/	/
C[C@@H]1CCCCO[C@@H](CN(C)C(=O)CCCN(C)C)[C@H](C)CN([C@@H](C)CO)C(=O)c2cc(N(C)C)ccc2O1	24	27	-2	/	/	/	/
C[C@H](CO)N1C[C@H](C)[C@@H](CN(C)Cc2ccc(Cl)c(Cl)c2)Oc2ccc(NC(=O)Cc3cn(C)c4ccccc34)cc2CC1=O	-69	64	2	/	/	/	/
C[C@H](CO)N1C[C@H](C)[C@@H](CN(C)Cc2ccccn2)Oc2cc(-c3ccncc3)ccc2S1(=O)=O	-50	109*	2	99*	105*	55*	88*
C[C@@H]1CN([C@H](C)CO)C(=O)c2cc(NS(=O)(=O)c3ccc(Cl)cc3)ccc2O[C@@H](C)CCCCO[C@@H]1CN(C)S(=O)(=O)c1ccccc1	-64	118*	-3	104*	93	-27	22
CCC(=O)N1CCCCN2[C@@H](CO)[C@H](c3ccc(C#Cc4ccccc4)cc3)[C@@H]2C1	-10	112*	-1	105*	73	59*	105*
C[C@H]1CCCCO[C@H](CN(C)S(=O)(=O)c2cccs2)[C@@H](C)CN([C@@H](C)CO)C(=O)c2cc(NC(=O)Nc3ccc(F)cc3)ccc2O1	-73	97*	-9	104*	39	24	6
C[C@@H]1CN([C@H](C)CO)S(=O)(=O)c2ccc(C#Cc3ccccc3)cc2O[C@H]1CN(C)C(=O)C1CC1	-79	58	-16	/	/	/	/
O=C(Nc1ccccc1)N1CCCCN2[C@H](CO)[C@H](c3ccc(-c4ccccc4)cc3)[C@H]2C1	-35	103*	20	101*	64	56*	104*
C[C@H]1CN([C@@H](C)CO)C(=O)c2cccc(NC(=O)C3CC3)c2O[C@@H]1CN(C)C	0	-15	10	/	/	/	/
CCCNC(=O)N1CCC2(CC1)CN(C(=O)COC)[C@@H](CO)c1c2c2ccc(OC)cc2n1C	16	/	6	/	/	/	/
COc1cccc(NC(=O)C[C@H]2CC[C@H]3[C@H](COc4ccc(NC(=O)C5CCCCC5)cc4C(=O)N3C)O2)c1	-6	10	9	/	/	/	/
C[C@H]1CN([C@@H](C)CO)C(=O)Cc2cc(NC(=O)NC3CCCCC3)ccc2O[C@@H]1CN(C)C(=O)Nc1cccc2ccccc12	9	21	-8	/	/	/	/
CC(C)C#Cc1ccc2c(c1)O[C@H](CN(C)Cc1ccccc1)[C@@H](C)CN([C@H](C)CO)S2(=O)=O	-42	3	11	/	/	/	/
C[C@@H]1CCCCO[C@H](CN(C)C(=O)CCC(F)(F)F)[C@H](C)CN([C@@H](C)CO)C(=O)c2cc(NS(=O)(=O)c3ccc(Cl)cc3)ccc2O1	-2	104*	-4	103*	68	11	72*
C[C@H]1CN([C@@H](C)CO)S(=O)(=O)c2ccc(/C=C/c3ccccc3)cc2O[C@@H]1CN(C)C(=O)Nc1cc(F)ccc1F	43	/	1	/	/	/	/

Screens (PubChem)
